Source: PubChem BioAssay
Active and inactive are the calls of the source. Unless noted, no rule for the calls is given here.

Experiments:
[1] = anti-His antibody binders, primary screen, artefact control for SMM control protein annotation, biochemical, small-molecule microarray, 635 nm fluorescence (AID 1128); settings: anti-His Alexa647 antibody binding, higher = more signal;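 also: score merges feature fluorescence with signal-to-noise for each printed compound spot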
[2] = system: Human papillomavirus type 1a E7 protein (residues 1-88); experiment: HPV1a E7 small-molecule binders, primary screen, biochemical, small-molecule microarray, residues 1-88, 635 nm (AID 1129); settings: small-molecule microarray binding, fluorescence 635 nm; higher = more signal
[3] = biological target: Focal adhesion kinase 1 (Homo sapiens) (UniProt Q05397); experiment: small-molecule microarray binders of FAK, primary screen, biochemical, 635/667 nm fluorescence, BSA, DTT (AID 1130); settings: PTK2 binding, 635 nm fluorescence, higher = more signal;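 also: composite of spot emission at 667 nm and signal to noise over triplicate slides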
Focal adhesion kinase 1 (Homo sapiens), sequence (Q05397 whole entry, looked up): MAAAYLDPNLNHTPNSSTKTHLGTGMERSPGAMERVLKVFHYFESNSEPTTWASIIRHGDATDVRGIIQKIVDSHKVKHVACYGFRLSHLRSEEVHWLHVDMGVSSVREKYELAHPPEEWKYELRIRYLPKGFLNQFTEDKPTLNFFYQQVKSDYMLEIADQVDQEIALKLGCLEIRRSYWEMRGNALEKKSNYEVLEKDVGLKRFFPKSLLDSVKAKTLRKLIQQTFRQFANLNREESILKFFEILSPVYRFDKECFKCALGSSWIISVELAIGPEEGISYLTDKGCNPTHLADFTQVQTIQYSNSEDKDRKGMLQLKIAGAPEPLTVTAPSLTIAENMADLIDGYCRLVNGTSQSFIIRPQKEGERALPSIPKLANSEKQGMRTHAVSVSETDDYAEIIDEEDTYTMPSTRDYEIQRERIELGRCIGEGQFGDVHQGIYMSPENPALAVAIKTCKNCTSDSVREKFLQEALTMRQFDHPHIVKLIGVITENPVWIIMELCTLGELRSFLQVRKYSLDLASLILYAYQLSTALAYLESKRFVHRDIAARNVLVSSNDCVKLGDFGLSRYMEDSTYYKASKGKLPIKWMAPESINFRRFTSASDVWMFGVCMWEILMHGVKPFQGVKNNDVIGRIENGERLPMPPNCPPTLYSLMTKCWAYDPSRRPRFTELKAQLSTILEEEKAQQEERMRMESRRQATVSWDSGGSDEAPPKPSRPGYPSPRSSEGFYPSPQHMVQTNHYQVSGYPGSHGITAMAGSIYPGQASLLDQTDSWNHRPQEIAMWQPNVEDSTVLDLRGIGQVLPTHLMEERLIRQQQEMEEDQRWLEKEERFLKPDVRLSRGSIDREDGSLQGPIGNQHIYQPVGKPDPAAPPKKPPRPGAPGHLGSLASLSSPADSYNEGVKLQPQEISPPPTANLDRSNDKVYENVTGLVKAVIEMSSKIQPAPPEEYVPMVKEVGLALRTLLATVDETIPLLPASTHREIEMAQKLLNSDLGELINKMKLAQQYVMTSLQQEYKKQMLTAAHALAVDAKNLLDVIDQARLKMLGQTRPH

[4] = system: Fibrinogen (Alexa647-labelled); experiment: fibrinogen binders on compound microarrays, profiling panel, artefact control for SMM control-protein annotation, biochemical, small-molecule microarray, 635/667 nm fluorescence (AID 1131); settings: fibrinogen-A647 binding fluorescence, higher = more signal;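 also: z-score merges 667 nm fluorescence with per-spot signal-to-noise over triplicate slides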
[5] = biological target: Follistatin (Homo sapiens) (UniProt P19883); experiment: follistatin binders on small-molecule microarrays, primary screen, biochemical, small-molecule microarray, 635/667 nm fluorescence (AID 1132); settings: FST binding, 635 nm fluorescence, higher = more signal
Follistatin (Homo sapiens), sequence (P19883 whole entry, looked up): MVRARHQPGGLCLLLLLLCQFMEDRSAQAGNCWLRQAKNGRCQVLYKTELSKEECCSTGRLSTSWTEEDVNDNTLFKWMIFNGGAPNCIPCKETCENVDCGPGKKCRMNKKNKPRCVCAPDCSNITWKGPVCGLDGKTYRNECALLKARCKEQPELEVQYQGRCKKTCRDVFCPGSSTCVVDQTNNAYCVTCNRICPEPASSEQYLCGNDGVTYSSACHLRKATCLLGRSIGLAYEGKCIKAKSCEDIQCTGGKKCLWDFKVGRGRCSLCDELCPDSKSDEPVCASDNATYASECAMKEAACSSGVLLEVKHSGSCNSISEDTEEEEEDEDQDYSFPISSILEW

[6] = biological target: Fibroblast growth factor 2 (Homo sapiens) (UniProt P09038); experiment: FGF2 binders on small-molecule microarrays, primary screen, biochemical, small-molecule microarray, 635/667 nm fluorescence (AID 1133); settings: small-molecule microarray binding, FGF2, fluorescence 635/667; higher = more signal
Fibroblast growth factor 2 (Homo sapiens), sequence (P09038 whole entry, looked up): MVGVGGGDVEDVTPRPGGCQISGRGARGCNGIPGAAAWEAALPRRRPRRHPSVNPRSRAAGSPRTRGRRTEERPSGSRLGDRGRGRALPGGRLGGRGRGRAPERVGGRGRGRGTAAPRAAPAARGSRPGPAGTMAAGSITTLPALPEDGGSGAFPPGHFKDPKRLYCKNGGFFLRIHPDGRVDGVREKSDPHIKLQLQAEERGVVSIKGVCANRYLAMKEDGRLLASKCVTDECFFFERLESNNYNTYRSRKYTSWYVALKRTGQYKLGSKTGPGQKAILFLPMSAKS

[7] = mitochondrial membrane potential change in A549 cells, profiling panel, cell-based, JC-1 fluorescence, basal, 24 h, 100 nL (AID 1138); settings: higher = more signal;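 also: A549 lung adenocarcinoma cells under basal conditions with no added stimulus; test concentration not given here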
[8] = system: Lefty1; experiment: Lefty1 binders on small-molecule microarrays, primary screen, biochemical, small-molecule microarray, 635/667 nm fluorescence (AID 1139); settings: small-molecule microarray binding, fluorescence 635/667; higher = more signal
[9] = system: wheat germ agglutinin (Triticum aestivum), Alexa647-labelled; experiment: wheat germ agglutinin binders on compound microarrays, profiling panel, artefact control for SMM control-protein annotation, biochemical, small-molecule microarray, 635/667 nm fluorescence (AID 1140); settings: WGA-A647 binding, 635 nm fluorescence, higher = more signal;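 also: score merges 667 nm feature emission with signal to noise over triplicate slides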
[10] = biological target: Luciferin 4-monooxygenase (Photinus pyralis) (UniProt P08659); experiment: firefly luciferase enzyme inhibitors, primary screen, biochemical, luminescence, purified enzyme, 2006 set (AID 1141); settings: SteadyGlo luminescence, 30 min, higher = more signal, called active from +8 up or from −8 down;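 also: cell-free assay with purified firefly luciferase at 100 ng per well in PBS; test concentration not given here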
Luciferin 4-monooxygenase (Photinus pyralis), sequence (P08659 whole entry, looked up): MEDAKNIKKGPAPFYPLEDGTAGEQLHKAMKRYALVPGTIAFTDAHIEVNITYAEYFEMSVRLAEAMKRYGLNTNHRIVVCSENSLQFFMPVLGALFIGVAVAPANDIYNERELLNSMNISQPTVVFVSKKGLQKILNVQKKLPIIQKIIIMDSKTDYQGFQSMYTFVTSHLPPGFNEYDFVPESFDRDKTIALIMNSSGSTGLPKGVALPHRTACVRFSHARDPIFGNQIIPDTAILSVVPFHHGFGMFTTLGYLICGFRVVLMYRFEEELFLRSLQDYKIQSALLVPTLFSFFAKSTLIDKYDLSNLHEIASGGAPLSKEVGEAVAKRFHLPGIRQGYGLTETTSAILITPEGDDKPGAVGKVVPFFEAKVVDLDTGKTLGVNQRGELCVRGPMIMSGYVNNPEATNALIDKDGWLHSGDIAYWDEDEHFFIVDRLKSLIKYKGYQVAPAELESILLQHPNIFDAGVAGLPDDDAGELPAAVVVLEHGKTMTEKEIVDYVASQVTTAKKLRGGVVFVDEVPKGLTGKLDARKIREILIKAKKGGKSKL

[11] = system: Wnt5a (protein binding on small-molecule microarray); experiment: Wnt5a binders on small-molecule microarray, primary screen, biophysical, 635/667 nm fluorescence (AID 1142); settings: 635 nm fluorescence, higher = more signal;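 also: fluorescence read at 667 nm with signal to noise per printed feature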
[12] = cell viability in Huh7 cells, primary screen, cytotoxicity control for HCV replication inhibitor project, CellTiter-Glo luminescence, basal, 48 h (AID 1143); settings: Huh7 HCV replicon, higher = more signal, called active from +8 up or from −8 down;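 also: Huh7 hepatoma cells carrying a hepatitis C replication reporter with no stimulus; test concentration not given here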
[13] = P. aeruginosa biofilm formation inhibitors, primary screen, PAO1 strain, BacTiter-Glo luminescence, LB-PBS (AID 1144); settings: 12 h, higher = more signal
[14] = CREB reporter modulators without forskolin, primary screen, cell-based, PC12, CRE-LacZ reporter, unstimulated (AID 1145); settings: no forskolin, luminescence, 4.5 h, higher = more signal, called active from +8 up or from −8 down
[15] = CREB reporter modulators under forskolin, primary screen, cell-based, PC12, CRE-LacZ reporter, forskolin-stimulated (AID 1146); settings: luminescence, 4.5 h, higher = more signal, called active from +8 up or from −8 down;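 also: PC12 cells with 6xCRE LacZ reporter stimulated by forskolin 10 µM; beta-galactosidase reporter signal reflecting CREB driven transcription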
[16] = biological target: Streptavidin (Streptomyces avidinii) (UniProt P22629); experiment: streptavidin binders on small-molecule microarray, primary screen, artefact control for SMM compound annotation, biophysical, 635/667 nm fluorescence (AID 1147); settings: streptavidin binding, higher = more signal;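 also: signal reflects streptavidin binding to arrayed compounds as a control protein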
Streptavidin (Streptomyces avidinii), sequence (P22629 whole entry, looked up): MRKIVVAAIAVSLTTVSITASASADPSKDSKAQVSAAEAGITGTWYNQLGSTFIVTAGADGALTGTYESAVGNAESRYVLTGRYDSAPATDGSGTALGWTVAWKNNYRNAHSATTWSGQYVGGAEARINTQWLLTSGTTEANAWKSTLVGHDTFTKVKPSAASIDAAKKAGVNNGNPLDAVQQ

[17] = small-molecule binders of probe aInhba, primary screen, biochemical, small-molecule microarray, 635/667 nm fluorescence (AID 1148); settings: higher = more signal;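 also: score merges 667nm spot fluorescence with signal-to-noise for antibody binding to printed compounds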
[18] = biological target: Torsin-1A (Homo sapiens) (UniProt O14656); experiment: torsin A binders from cell lysate, primary screen, small-molecule microarray, wild-type, 635/667 nm (AID 1149); settings: COS7 hTOR1A-WT lysate, 635 nm fluorescence, higher = more signal
Torsin-1A (Homo sapiens), sequence (O14656 whole entry, looked up): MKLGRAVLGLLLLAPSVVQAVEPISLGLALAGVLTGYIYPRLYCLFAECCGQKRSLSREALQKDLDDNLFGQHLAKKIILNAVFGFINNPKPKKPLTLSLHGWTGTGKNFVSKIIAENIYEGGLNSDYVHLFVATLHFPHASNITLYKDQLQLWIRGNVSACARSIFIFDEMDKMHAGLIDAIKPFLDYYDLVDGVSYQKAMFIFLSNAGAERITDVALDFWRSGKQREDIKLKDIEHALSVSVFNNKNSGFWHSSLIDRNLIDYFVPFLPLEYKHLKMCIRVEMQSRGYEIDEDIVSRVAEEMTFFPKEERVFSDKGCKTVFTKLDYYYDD

[19] = biological target: Torsin-1A (Homo sapiens) (UniProt O14656); experiment: small-molecule binders of mutant TOR1A in lysate, primary screen, cell lysate, small-molecule microarray, COS7 lysate, 635/667 nm fluorescence (AID 1150); settings: COS7 hTOR1A mutant lysate, 635 nm fluorescence, higher = more signal;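 also: score pools 667 nm emission and signal to noise measuring lysate protein binding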
[20] = system: Sonic hedgehog protein (Shh); experiment: small-molecule binders of Shh protein, primary screen, biochemical, small-molecule microarray, 635/667 nm fluorescence (AID 1151); settings: small-molecule microarray binding, 635 nm fluorescence; higher = more signal;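 also: Shh protein binding to compounds spotted on small-molecule microarray slides; score combines spot fluorescence intensity with signal-to-noise across triplicate slides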

Row | Structure (SMILES) | composite z-score [1] | composite z-score [2] | composite z-score [3] | composite z-score [4] | composite z-score [5] | composite z-score [6] | z-score [7] | composite z-score [8] | composite z-score [9] | z-score [10] | composite z-score [11] | z-score [12] | z-score [13] | z-score [14] | z-score [15] | composite z-score [16] | composite z-score [17] | composite z-score [18] | composite z-score [19] | composite z-score [20]
1 | COCCOC(=O)N1C(=O)[C@@]2(c3cc(C#CCNC(N)=O)ccc31)[C@H](c1ccc(O)cc1)N1[C@H](c3ccccc3)[C@H](c3ccccc3)OC(=O)[C@H]1[C@@H]2C(=O)N1CCc2cc(OC)c(OC)cc2C1 | 1.24 | 1.11 | 1.33 | 0.336 | 1.36 | 0.636 | -0.683 | 0.8 | 0.815 | -1.45 (inactive) | 0.0981 | -0.483 (inactive) | 0.389 (inactive) | -0.0515 (inactive) | -0.379 (inactive) | 0.468 | -0.0448 | -0.0669 | 0.148 | 0.97
2 | CS(=O)(=O)CCOC(=O)C1=CC(CCCO)=CC(C2CC2)N(Cc2sc3ccccc3c2Cl)C=C1C(=O)OCCS(C)(=O)=O (stereo not given) | 2.14 | 1.04 | 0.435 | 0.753 | 1.3 | 0.897 | 0.995 | 1.23 | 1.03 | -1.14 (inactive) | 0.296 | -2.27 (inactive) | -0.15 (inactive) | 2.57 (inactive) | -0.655 (inactive) | 1.41 | 0.523 | 1.15 | 1.48 | 1.41
3 | O=C(NC1CC1)[C@@H]1c2ccccc2C(=O)N(C2CCCCC2)[C@H]1c1ccc(CO)cc1 | 1.86 | 1.15 | 0.498 | -0.518 | 0.27 | -0.027 | 0.116 | -0.413 | 0.063 | 0.0436 (inactive) | 0.0033 | -1.49 (inactive) | 0.446 (inactive) | -0.0259 (inactive) | -0.592 (inactive) | -0.104 | -0.221 | -0.164 | 0.324 | -0.118
4 | C[C@]1(C(=O)NCC(F)(F)F)c2ccccc2C(=O)N(Cc2cc(C(F)(F)F)cc(C(F)(F)F)c2)[C@H]1c1ccc(CO)cc1 | 0.0266 | 0.416 | 0.0715 | 0.412 | -0.0478 | 0.292 | 1.23 | -0.541 | -0.174 | -1.17 (inactive) | -0.127 | -0.286 (inactive) | 0.878 (inactive) | 0.324 (inactive) | 0.0167 (inactive) | -0.7 | -0.0963 | -0.469 | -0.34 | -0.21
5 | Cc1ccc(S[C@]2(C(=O)NC(C)C)CC(=O)N(Cc3ccccc3)[C@@H]2c2ccc(CO)cc2)cc1 | 0.0893 | -0.161 | 0.274 | -1.36 | -1.15 | -1.36 | 0.649 | -1.06 | 0.704 | 0.262 (inactive) | -0.394 | -2.19 (inactive) | -1.55 (inactive) | -0.295 (inactive) | 0.12 (inactive) | -0.375 | -0.143 | -1.65 | -1.5 | -0.501
6 | COCCCNC(=O)[C@@]1(Cc2ccccc2I)c2ccccc2C(=O)N(Cc2ccccc2OC)[C@H]1c1ccc(CO)cc1 | 3.03 | 1.18 | 0.0958 | 0.198 | -0.268 | -0.39 | 1.93 | -1.26 | 0.214 | -0.773 (inactive) | -0.43 | -3.39 (inactive) | 0.767 (inactive) | 0.531 (inactive) | -0.797 (inactive) | -0.67 | -0.162 | 0.884 | 0.431 | -0.845
7 | Cc1ccc(S[C@]2(C(=O)NCCN3CCOCC3)CC(=O)N(C(C)C)[C@@H]2c2ccc(CO)cc2I)cc1 | -1.03 | -0.636 | 0.218 | -1.09 | -0.453 | -0.706 | 1.94 | -0.816 | -0.581 | -1.3 (inactive) | -0.141 | -2.88 (inactive) | -0.121 (inactive) | -0.116 (inactive) | -0.395 (inactive) | -0.676 | 0.0228 | -0.533 | -0.26 | -0.0348
8 | N#Cc1ccc(NN2C(C(O)c3ccc(B(O)O)cc3)C=CC3CN(c4ccccc4)C(=O)C32)cc1 (stereo not given) | 0.48 | -0.633 | -0.508 | 0.529 | -0.0923 | -0.436 | -0.408 | -0.118 | 0.485 | -1.24 (inactive) | -0.465 | -0.0138 (inactive) | -0.454 (inactive) | -0.898 (inactive) | -0.758 (inactive) | 0.287 | -0.128 | -0.0754 | 0.103 | -0.944
9 | COc1ccc([Si](C)(C)[C@@H]2[C@@H](CC(=O)N3CCC[C@H]3CO)O[C@]3(C(=O)N(Cc4cccc(N5C(=O)c6cccc7cccc5c67)c4)c4ccccc43)[C@H]2C)cc1 | 1.2 | 1.03 | 0.948 | 0.584 | 1.16 | 1.43 | -0.0137 | 0.839 | 1.21 | -0.0921 (inactive) | 0.614 | -5.86 (inactive) | -0.334 (inactive) | 0.819 (inactive) | -1.41 (inactive) | 0.609 | -0.129 | 0.729 | 0.499 | 1.42
10 | CCCCN1CC=CC23O[C@@H]4/C=C\CCC(C)OC(=O)C4[C@H]2C(=O)N(CCO)[C@@H]3C1=O (stereo not given in full) | 3.24 | -0.424 | 0.548 | -1.18 | -0.531 | -1.49 | -0.145 | 0.0422 | -0.169 | 1.1 (inactive) | -0.122 | -1.08 (inactive) | -1.31 (inactive) | -0.627 (inactive) | -0.0432 (inactive) | -1.52 | -0.0494 | 2.84 | 2.94 | -0.0956
